A selection: hits, their analogues and other compounds. The true share with any hit is near 9%.
BAZ2B block: BAZ2B (human) inhibition; Q9UIF8; AlphaScreen BAZ2B-H3K14Ac peptide displacement; Potency, µM (doses to about 114 µM), hits mostly inhibitors; 4.4% of 360,000 active; AID 504333; note: nearly all actives have a fitted effect of over 60% in size
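Complex of BAZ2B and biotin-H3K14Ac (50 nM apiece) forms over 30 min at RT, then faces library compounds up to 110 uM for another 30 min; AlphaScreen beads added, 20 min dark incubation, luminescence read.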
PLK1 PBD inh: PLK1 (human) polo-box domain binding inhibition; P53350; Plk1 PBD binding of FITC phosphopeptide, fluorescence polarization; Potency, µM, actives largely listed as inhibitors; 2.8% of 360,000 active; note: series mostly up to about 57 µM; nearly all actives have a fitted effect of over 65% in size
G9a inh: blocks human histone lysine methyltransferase G9a; Q96KQ7; G9a H3K9 monomethylation, AlphaScreen, 2 h; Potency, µM (top dose mostly 102 µM), most hits filed as inhibitors; 8.8% of 350,000 active; AID 504332; note: nearly all actives have a fitted effect of over 75% in size
Target sequence (Q96KQ7 913-1193 limits assumed): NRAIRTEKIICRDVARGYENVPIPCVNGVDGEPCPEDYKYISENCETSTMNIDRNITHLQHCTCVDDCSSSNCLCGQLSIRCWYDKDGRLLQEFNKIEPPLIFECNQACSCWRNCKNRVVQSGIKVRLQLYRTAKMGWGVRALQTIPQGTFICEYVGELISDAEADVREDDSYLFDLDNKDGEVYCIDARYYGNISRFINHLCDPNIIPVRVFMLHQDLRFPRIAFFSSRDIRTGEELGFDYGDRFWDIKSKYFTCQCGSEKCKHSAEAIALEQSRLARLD
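AlphaScreen detection with an anti-monomethyl H3K9 antibody quantified product after a 2 h room-temperature reaction containing 500 nM biotinylated H3K9 peptide, 20 µM SAM and 20 nM enzyme, which had been preincubated 15 min with compound.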
JMJD2A Tudor inh: JMJD2A Tudor domain (human) inhibition; O75164; AlphaScreen JMJD2A-Tudor / H3K4me3 peptide binding; Potency, µM (highest dose often 114 µM), hits mostly inhibitors; 4.4% of 390,000 active; note: nearly all actives have a fitted effect of over 50% in size
ALOX12 inh: blocks human arachidonate 12S-lipoxygenase | Potency, µM (highest dose often 108 µM), usual class: inhibitors | AID 1671190 | P18054 | 1.1% of 580,000 active | purified 12hLO, xylenol orange hydroperoxide absorbance
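Hydroperoxide product was detected by ferrous iron/xylenol orange as the 573 to 405 nm absorbance ratio. Arachidonic acid at 40 uM (final) was turned over for 30 min at room temperature by 150 nM human 12hLO, pH 7.0 Hepes buffer, after 15 min compound preincubation.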
HP1b binding inh: blocks HP1-beta chromodomain binding to methylated histone tails. P83916. AlphaScreen HP1-beta / biotin-H3K9me3 peptide binding. Potency, µM (doses to about 114 µM), actives largely listed as inhibitors. 0.56% of 390,000 active. AID 540317; note: nearly all actives have a fitted effect of over 70% in size
Target sequence (P83916 whole entry, looked up): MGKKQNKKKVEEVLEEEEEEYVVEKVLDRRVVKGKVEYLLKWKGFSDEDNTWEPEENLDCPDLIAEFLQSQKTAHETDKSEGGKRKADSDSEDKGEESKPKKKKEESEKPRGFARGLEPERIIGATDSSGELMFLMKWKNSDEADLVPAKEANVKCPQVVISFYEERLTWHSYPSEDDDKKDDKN
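AlphaScreen: HP1-beta (50 nM) preformed 30 min with biotin-H3(1-18)K9me3 peptide (50 nM) in PBS pH 7.4, 0.01% Tween-20. Compound added for 30 min at RT, then streptavidin donor/nickel chelate acceptor beads (10 ug/mL) for 30 min.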
Numbers stand for hits; – = inactive; ? = inconclusive; · = no result given; ! = repeats disagree; [ ] = remark or other dose. Calls come from the whole dose curve; as a rule, active = well fitted curve in the direction sought with a large enough effect; inconclusive = small, poorly fitted or top-dose-only effect, or another doubt; inactive = no such curve, though single readings can be large; an effect the other way counts as inactive or inconclusive.

SMILES	BAZ2B block	PLK1 PBD inh	G9a inh	JMJD2A Tudor inh	ALOX12 inh	HP1b binding inh
Cc1ccc(NC(=O)Nc2cccnc2)cc1NC(=O)Nc1cccnc1	–	–	–[0.501 µM]	–	–	–
Cc1ccc(C)c(NC(=O)N(C)CC2CCOC2)c1 (configuration not stated)	·	·	·	·	–	·
O=C1CCN(C(=O)C2CCCC2)CCCC(c2nc(-c3cccnc3)no2)CCN1 (configuration not stated)	·	·	·	·	–	·
CCOC(=O)N1CCC(NC(=O)Cc2ccccc2)CC1	–	–	·	–	–	–
N[C@H](CSC(c1ccccc1)(c1ccccc1)c1ccccc1)C(=O)O	·	·	–	·	–	·
COc1cc(-c2cc(C(=O)Nc3ccc(S(=O)(=O)NCc4ccco4)cc3)c3ccccc3n2)cc(OC)c1OC	–	–	–	–	–	–
COC(=O)c1cc(C(=O)Nc2cc(C)on2)cc([N+](=O)[O-])c1	–	–	–	–	–	–
COc1ccc(-c2csc(N=C(N)N)n2)cc1	?	–	?	–	–	–
CC(C)NCC(O)COc1cccc2ccccc12 (configuration not stated)	–	–	3.2µM!	–	–	–
C=CCOc1ccc(C=NNc2ccc(S(=O)(=O)Nc3ccccc3C(=O)O)cc2[N+](=O)[O-])cc1OC	·	?	·	16µM	?	?
O=C(CSc1nc2ccc(Cl)cc2[nH]1)Nc1ccc2[nH]c(=O)[nH]c2c1	–	?	5.6µM	?	–	–
CC(C)CNC(=O)c1cccc2c1-c1ccccc1C2=O	–	–	–	–	–	–
CCc1ccccc1NC(=O)CSc1ncc(S(=O)(=O)c2ccc(C(C)C)cc2)c(N)n1	–	·	–	20µM	–	–
COc1ccc2[nH]c3c(c2c1)CCN1C(=O)N([C@@H](C)C(=O)NCc2ccco2)C(=O)[C@]31C	50µM	–	–	–	–	–
COCC(=O)N[C@H]1CC[C@@H](CC(=O)OC)O[C@@H]1CO	·	–	·	·	–	·
O=C(N/C(=C\c1ccc([N+](=O)[O-])cc1)C(=O)N1CCCCC1)c1ccccc1	–	–	–	–	–	–
Cc1ccc(OCC(=O)Nc2ccc(S(=O)(=O)N(C)C3CCN(C)CC3)cc2)c(C)c1	–	–	·	–	35µM	–
Cc1ccc([N+](=O)[O-])cc1S(=O)(=O)N1CCC(C)CC1	–	37.7µM	56.2µM	–[11.4 µM]	–	?
CCOc1cc(/C=C2/SC(=S)NC2=O)ccc1OC(=O)c1ccco1	40µM	21µM	13µM	?	?	?
Cc1cc(C)c(NC(=O)CSc2nc3ccccc3c(=O)n2CCCN2CCOCC2)c(C)c1	–	–	–[12.7 µM]	–	–	–
C=CCn1c(SCC(=O)Nc2cc(Cl)ccc2C(=O)O)nc2sc(C)c(C)c2c1=O	–	24µM	–	–	–	–
O=C(Nc1cccc2ccccc12)O[C@@H]1CO[C@H]2[C@@H]1OC[C@@H]2NC(=S)Nc1cccc2ccccc12	·	·	·	·	50.1µM	·
CCN(CC)C(=O)C1=C(C)N(Cc2ccc(OC)cc2)C(=O)C(CC(=O)NCCN2CCOCC2)C1 (configuration not stated)	·	–	·	·	16µM	·
CC1(C)C[C@H](O)[C@]2(CO)CC[C@]3(C)C(=CCC4[C@@]5(C)CC[C@H](O)C(C)(C)C5CC[C@]43C)[C@@H]2C1 (some centres not stated)	–	–	–[12.7 µM]	–	–	–
Cc1cc(/C=C2/C(=O)NN(c3ccccc3)C2=O)c(C)n1-c1ccc(O)cc1	–	–	–	–	–	?
SMILES	BAZ2B block	PLK1 PBD inh	G9a inh	JMJD2A Tudor inh	ALOX12 inh	HP1b binding inh
COC(=O)c1ccccc1C(=O)N1CCCC(CCC(=O)NCc2ccc(F)c(F)c2)C1 (configuration not stated)	–	–	5.6µM	–	–	–
O=C(c1ccco1)N1CCN(C(=O)c2ccco2)C1=S	·	–	·	–	–	–
O=[N+]([O-])c1nn(-c2ccc3c(c2)OCCO3)n(O)c1=NCc1ccc(F)cc1	35µM	–	?	35µM	–	?
CC(=O)c1cc(NC(=O)c2ccccc2)c(=O)oc1C	–	?	32µM	–	–	?
O=C(O)C(Cc1ccnc2ccccc12)=NO	·	–	·	3.16µM	?	–
O=S(=O)(Nc1cc(S(=O)(=O)N2CCOCC2)ccc1N1CCOCC1)c1ccc2c(c1)OCCO2	–	–	39.8µM	–	–	–
COc1ccc(C)cc1Nc1nc(N)c2cc(OC)c(OC)cc2n1	?	–	?	?	–	–
CCC(=O)N(Cc1ccc(S(N)(=O)=O)cc1)C1CC(=O)N(c2ccc(OC)cc2)C1=O (configuration not stated)	–	–	8.91µM	–	–	–
CSc1nc(-c2ccco2)nn1C(=O)c1ccco1	–	?	39.8µM	–	–	–
C=CCn1c(/N=C/c2ccc(N(C)C)cc2)nc2ccccc21	?	–	45µM	?	–	–
CCn1c(=S)[nH]c2c(c1=O)C(C)(C)Cc1ccccc1-2	–	–	–	–	?	–
Cc1ccc(-c2cccc(CN3C4CCC3CN(C(=O)Nc3ccccc3F)C4)c2)c(C)c1	·	·	·	·	–	·
Cc1ccc(N(C(=O)c2csnn2)C(C(=O)NC(C)(C)C)c2cccs2)cc1 (configuration not stated)	–	–	–[0.501 µM]	–	–	–
Cc1ccc(-c2csc(Nc3ccccc3Cl)n2)cc1	·	·	·	·	–	·
Cc1cccc(NC(=S)N/N=C(\c2ccccc2)C(C)C)c1	–	–	·	–	?	–
CCC(CO)Oc1cc(NCc2ccncc2)c2ncn(C(C)C)c2c1 (configuration not stated)	·	–	·	–	?	–
CCCCOc1ccc(C2/C(=C(/O)c3ccc4c(c3)CC(C)O4)C(=O)C(=O)N2CCCN2CCOCC2)cc1OC (configuration not stated)	–	–	56µM	?	?	–
Cc1cccn2c(Nc3ccccc3)c(-c3ccc(N4CCOCC4)cc3)nc12	–	·	–	–	?	–
COc1ccc(CCn2c(C)cc(C(=O)COC(=O)c3cnc(C)cn3)c2C)cc1	?	–	50µM	–	–	–
COc1ccc(-c2nc3ccccc3c(=O)n2Cc2ccccc2)cc1CNc1ccc(NC(C)=O)cc1	·	·	·	50µM	·	·
CC(=O)Nc1ccc(S(=O)(=O)N2CCN(CCN3CCOCC3)CC2)cc1Cl	–	–	–	–	–	–
COc1ccc(-c2csc(NC(=S)NC(=O)c3ccc(S(=O)(=O)N(C)C)cc3)n2)cc1OC	–	–	?	–	?	–
O=C(C1=C(O)C(=O)N(CCc2ccccc2)C1c1cccnc1)c1ccco1 (configuration not stated)	?	–	?	–	?	–
COc1ccc(OC)c(NC2c3ccccc3C(=O)N2c2cccnc2)c1 (configuration not stated)	–	–	50.1µM	–	–	–
S=c1nc(-c2ccccc2)[nH]n1-c1ccccc1	–	–	?	22µM	?	?

Assay outcomes from PubChem BioAssay.
